The sample as a whole holds a higher share of hits than the screen did.
Methyltransferases: Primary Screen for Target Class Profiling of Small Molecule Inhibitors of Methyltransferases. purified enzyme, MTase-Glo SAH luminescence; stronger effect = lower value. calls only at 40 µM. actives 3.9% (n = 25,000). AID 1745853, 2022; call rule not given here
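Each enzyme was assayed with SAM and its substrate. SAH formation detected by MTase-Glo luminescence; single-point 40 uM screen[…].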
* marks the source's active call; other numbers are inactive results; i = inactive; + = active, no number; ! = not confirmed by another sample. % is scaled to controls: 0 for no effect and ±100 for the full control effect.

SMILES	Methyltransferases
O=C(O)CCc1cc2ccoc2cc1O[C@@H]1O[C@H](CO)[C@@H](O)[C@H](O)[C@H]1O	i
CC(=O)OC/C(=C/C(=O)O)CC[C@@H]1C(CO)=CC[C@@H]2C(C)(C)CCC[C@@]12C	+
COc1ccc2cc3n(c2c1)CC(C)(C(=O)NC1CCCCC1)N(C1CCCC1)C3=O (stereo not drawn)	i
c1ccc2c(CCNc3ccc(Nc4ccncc4)cc3)c[nH]c2c1	+
CC(O)(CC(=O)O)CC(=O)OCc1ccc(O[C@@H]2O[C@H](CO)[C@@H](O)[C@H](O)[C@H]2O)cc1 (stereo partly drawn)	+
COc1ccc(-c2nnc3n(Cc4ccccc4)c(=O)c4ccccc4n23)c(O)c1	i
Cc1ccc(C(N)=O)cc1-c1cc(NCc2cccnc2)nc2[nH]ccc12	i
CC(C)CCNC(=O)C1(C)Cn2nc(C(=O)NCc3cccnc3)cc2C(=O)N1C (stereo not drawn)	i
Cc1ccc(Cn2c(=O)c3ccccc3n3c(SCC(=O)Nc4cccc(Cl)c4)nnc23)cc1	i
O=C1c2ccccc2C(=O)c2c(NCCc3ccc(O)cc3)ccc(NCCc3ccc(O)cc3)c21	+
O=C(Cn1c(=O)oc2cc(S(=O)(=O)N3CCCC3)ccc21)Nc1ccccc1F	i
CC1CCN(CCCNC(=O)CCc2nnc3n(Cc4ccccc4)c(=O)c4ccccc4n23)CC1	+
Cc1ccc(CNC(=O)CCn2ccc3cc(S(=O)(=O)N4CCCCC4)ccc32)o1	i
Cc1cccc(Cn2nc3n(CC(C)C)c(=O)c4ccc(C(=O)NC(C)C)cc4n3c2=O)c1	i
CC(O)(CC(=O)O)CC(=O)O[C@@H]1[C@@H](O)[C@H](OCCc2ccccc2)O[C@H](CO)[C@H]1O (stereo partly drawn)	i
CCN1C(=O)c2cc(C(=O)NCc3ccccc3Cl)nn2CC1(C)C(=O)NC1CCCC1 (stereo not drawn)	i
CCCn1c(=O)c2ccc(C(=O)NC(C)C)cc2n2c(SCC(=O)c3ccc(F)cc3)nnc12	i
COc1ccc(N2C(=O)c3cc4ccccc4n3CC2(C)C(=O)NC2CCCCC2)c(OC)c1 (stereo not drawn)	i
COc1ccc(CNC(=O)Cn2ccc3cc(S(=O)(=O)N4CCCCC4)ccc32)cc1	i
O=C(Cn1c(=O)oc2cc(S(=O)(=O)NC3CCCC3)ccc21)NCc1ccccc1Cl	i
CC(CN1C(=O)c2nc3ccccc3n2CC1(C)C(=O)NC1CCCC1)c1ccccc1 (stereo not drawn)	i
COc1cc(N2CCC(N3CCN(C)CC3)CC2)ccc1Nc1ncc(Cl)c(Nc2ccccc2S(=O)(=O)C(C)C)n1	+
CC1(C(=O)NC2CCCCCC2)Cn2c(ccc2-c2ccccc2)C(=O)N1CCN1CCOCC1 (stereo not drawn)	i
CN1C(=O)c2cc(C(=O)NCc3ccc4c(c3)OCO4)nn2CC1(C)C(=O)NCc1ccccc1 (stereo not drawn)	i
Cc1ccc2c(c1)c(-n1cccc1)c1n2CC(C)(C(=O)NC2CCCCCC2)N(Cc2ccco2)C1=O (stereo not drawn)	i
SMILES	Methyltransferases
CC(C)CCn1c(=O)c2ccc(C(=O)NCC(C)C)cc2n2c(=O)n(Cc3ccccc3)nc12	i
CCC(C)C(=O)OC1CC(O)C23C4OCC5(C(O)CC2C1(C)C(O)O4)C3C(=O)C(O)C1(C)C(O)(c2ccoc2)CC2OC251 (stereo not drawn)	+
CC1CCCC(NC(=O)C2(C)Cn3c(nc4ccccc43)C(=O)N2CCc2ccccc2)C1C (stereo not drawn)	i
C=C1C(=O)O[C@@H]2/C=C(\C)CC/C=C(\C(=O)O[C@@H]3O[C@H](CO)[C@@H](O)[C@H](O)[C@H]3O)CC[C@@H]12	i
CCOC(=O)c1cc2n(n1)CC(C)(C(=O)NCc1ccccc1)N(c1ccc(C(C)C)cc1)C2=O (stereo not drawn)	i
CCCc1c(-c2ccc(O)cc2)nn(-c2ccc(O)cc2)c1-c1ccc(O)cc1	+
CCNc1nc(Nc2cc(F)c(C(=O)N3CCOCC3)cc2OC)ncc1C(F)(F)F	+
COc1ccccc1OCCN1CC(COc2cccc3[nH]c4ccccc4c23)OCC1=O (stereo not drawn)	i
CC(C)CCNC(=O)C1c2c(n(C)c3ccccc23)SCC(=O)N1C1CCCCC1 (stereo not drawn)	i
COc1ccc(OC)c2c1cc1n2CC(C)(C(=O)NC2CCCCC2)N(Cc2cccs2)C1=O (stereo not drawn)	i
C=C1C(=O)O[C@@H]2C=C(COC(C)=O)CC/C=C(\CO)CC[C@@H]12	+
COc1ccc(N2C(=O)c3ccc(-c4ccco4)n3CC2(C)C(=O)NC2CCCC2)cc1Cl (stereo not drawn)	i
CNCCCN1c2ccccc2CCc2ccccc21	i
Cc1ccc(C)c(N2C(=O)c3cc(-c4cccs4)nn3CC2(C)C(=O)NC2CCCCC2)c1 (stereo not drawn)	i
CC1CC(C)CN(S(=O)(=O)c2ccc3c(c2)oc(=O)n3CC(=O)NCc2cccs2)C1 (stereo not drawn)	i
Cc1ccc(CN2CC(=O)N(Cc3ccc(Cl)cc3)c3ccccc3S2(=O)=O)cc1	i
CC(C)CNC(=O)c1ccc2c(=O)n(C(C)C)c3nn(CC(=O)Nc4ccccc4)c(=O)n3c2c1	i
CCC1c2ccc(C)n2CCN1C(=O)Nc1ccc(C)cc1C (stereo not drawn)	i
CC(C)NC(=O)c1ccc2c(=O)n(Cc3ccccc3)c3nn(Cc4ccccc4F)c(=O)n3c2c1	i
CC(CN1C(=O)c2nc3ccccc3n2CC1(C)C(=O)NC1CCCCC1C)c1ccccc1 (stereo not drawn)	i
CC(C)c1cc2c(c(O)c1O)[C@@]13CCCC(C)(C)[C@@H]1[C@H](OC3=O)C2=O	i
CCOC(=O)c1cnc2ccc(-c3cncc(NS(=O)(=O)c4ccccc4)c3)cn12	+
Cc1ccc(Cn2c(=O)c3ccc(C(=O)NC(C)C)cc3n3c(=O)n(Cc4ccccc4Cl)nc23)cc1	i
CCc1cc(=O)n(CC(=O)Nc2ccccc2OC)c(N2CCOCC2)n1	i
O=C(O)CC1(O)C(=O)Nc2ccccc21 (stereo not drawn)	+
SMILES	Methyltransferases
O=C(Nc1ccc(S(=O)(=O)C(F)(F)F)cc1)C1=CCN(c2ncccc2C(F)(F)F)CC1	i
CC(C)Oc1ccc(CN2C(=O)c3nc4ccccc4n3CC2(C)C(=O)NC2CCCCCC2)cc1 (stereo not drawn)	i
O=C1C(SCCO)=C(SCCO)C(=O)c2ccccc21	+
C=C[C@H]1[C@H](O[C@@H]2O[C@H](CO)[C@@H](O)[C@H](O)[C@H]2O)OC=C(C(=O)OC)[C@H]1CCOC(=O)c1cc(O)c(O)c(O)c1	+
CC(C)NC(=O)c1ccc2c(=O)n(C(C)C)c3nn(Cc4ccc(F)cc4Cl)c(=O)n3c2c1	i
Cn1c(=O)c2ccc(C(=O)NC3CCCC3)cc2n2c(SCC(=O)NC3CCCC3)nnc12	i
CCOC(=O)c1cc2n(n1)CC(C)(C(=O)NCc1ccc(C)cc1)N(Cc1cccc(OC)c1)C2=O (stereo not drawn)	i
O=C(CSc1nnc2n(Cc3ccccc3)c(=O)c3ccccc3n12)Nc1cccc(Cl)c1	i
OCCCNc1cc(-c2ccnc(Nc3cccc(Cl)c3)n2)ccn1	+
Cc1ccccc1NC(=O)CSc1nnc2[nH]c(=O)c(C(C)(C)C)nn12	i
Cc1ccc(NS(=O)(=O)c2ccc3[nH]c(=O)[nH]c3c2)cc1F	i
COc1ccc(CN2CCc3nc(C(=O)NCCOc4ccccc4)oc3CC2)cn1	i
CC(C)OCCCNC(=O)c1ccc2c(=O)[nH]c3c(C(=O)NC4CCCC4)sc(=S)n3c2c1	i
